Outcome and Potency data for eight compounds are collected here from PubChem BioAssay (Tox21).

SMILES strings stand for the structures. Inconclusive results are not listed. Calls of active or inactive are those of the source. Unless noted, calls follow the shape of the dose curve; as a rule, active = well fitted curve in the direction sought with a large enough effect in the repeat runs; inconclusive = weak or mixed curves; inactive = no such curve, though single readings can be large; an effect the other way counts as inactive or inconclusive. Positions of bridges follow the written chain, without caps; N, C: chain ends. Non-standard residues stand in square brackets, D forms with d. Residues, ends and D or L forms follow the SMILES beside them. hArg = N=C(N)NCCCC[C@H](N)C(=O)O; Mpa = O=C(O)CCS

The nature of assay [1]: qHTS assay to identify small molecule agonists of the vitamin D receptor (VDR) signaling pathway - cell viability counter screen (AID 743224). Also: series mostly up to about 63 µM; nearly all actives have a fitted effect of over 50% in size. In short, it runs like this:
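CellTiter-Glo viability readout on VDR-bla cells, measured after 16 h of compound treatment at 37C in the same wells.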
A general note: In qHTS, concentration-response curves come from the screen itself.

Assay [2] in a line: qHTS assay to identify small molecule antagonists of the vitamin D receptor (VDR) signaling pathway - cell viability counter screen (AID 743225). Also: nearly all actives have a fitted effect of over 50% in size. In short, it runs like this: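 Parallel cytotoxicity test: VDR-UAS-bla HEK 293T, 3 nM (final) 1-alpha,25-dihydroxyvitamin D3 with test compound, 16 h, 37C. Endpoint is CellTiter-Glo luminescence in the same wells.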
Assay [3] can be described thus: qHTS assay to identify small molecule agonists of the NFkB signaling pathway (AID 1159509; active = well fitted curve in the direction sought with a large enough effect in the signal ratio in the repeat runs, not every such curve was filed as active; the % refers to the signal ratio; also: series mostly up to about 61 µM). In short, it runs like this: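 Agonist activity was read as beta-lactamase-driven FRET change (460 and 530 nm emission, 405 nm excitation) following 1.5 hr substrate loading at room temperature. Beforehand, ME-180 NFkB-bla reporter cells were treated with compounds for 5 hr at 37 C.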

The nature of assay [4]: qHTS assay to identify small molecule agonists of the NFkB signaling pathway - cell viability counter screen (AID 1159515; calls by dose curve; also: series mostly up to about 61 µM; nearly all actives have a fitted effect of over 55% in size). The method, boiled down: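 Tox21 library compounds were tested for cytotoxicity against NFkB-bla ME-180 cells during a 5 hr exposure at 37 C. CellTiter-Glo luminescence served as the viability read-out.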
A short description of assay [5]: qHTS assay to identify small molecule agonists of the endoplasmic reticulum stress response signaling pathway (AID 1159516; active = well fitted activation curve with a large enough effect in the signal ratio in the repeat runs, not every such curve was filed as active; the % refers to the signal ratio). In short, it runs like this:
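Fluorescence at 460 and 530 nm (405 nm excitation) reports beta-lactamase from an ER stress response element in HeLa cells treated 5 hr at 37 C.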

Assay [6] in a line: qHTS assay to identify small molecule agonists of the endoplasmic reticulum stress response signaling pathway - cell viability counter screen (AID 1159517; calls by dose curve; also: series mostly up to about 61 µM; nearly all actives have a fitted effect of over 50% in size). The method, boiled down: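 ESRE-bla HeLa cells (1,500/well) were plated overnight at 37 C and exposed to compounds for 5 hr. After the 2 hr beta-lactamase substrate read, CellTiter-Glo went into the same wells, and luminescence was read after 30 min at room temperature.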

Assay [7] is described as follows: qHTS assay to identify small molecule antagonists of the retinoid-related orphan receptor gamma (ROR-gamma) signaling pathway - cell viability counter screen (AID 1159520). Also: nearly all actives have a fitted effect of over 50% in size. In short, it runs like this: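 Cytotoxicity was read from cellular ATP (CellTiter-Glo luminescence) after 16 hr at 37 C with 1 uM doxycycline induction. The inducer was added 2 hr after compound transfer to Tet-on ROR gamma CHO cells.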

Assay [8] can be described thus: qHTS assay to identify small molecule agonists of the AP-1 signaling pathway - cell viability counter screen (AID 1159525; calls by dose curve; also: nearly all actives have a fitted effect of over 55% in size). The method, boiled down:
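Intracellular ATP by Cell Titer Glo luminescence (30 min, RT) in the same ME-180 AP-1-bla wells after the 5 h compound exposure at 37 °C. Normalised to tetra n-octyl ammonium bromide and DMSO controls.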

Assay [9] in a line: qHTS assay to identify small molecule agonists of the AP-1 signaling pathway (AID 1159526; calls by dose curve).
Assay [10] concerns the target Retinoic acid receptor RXR-alpha (Homo sapiens) (UniProt P19793). As to the kind of experiment: qHTS assay to identify small molecule agonists of the RXR signaling pathway (AID 1159527; calls by dose curve; also: nearly all actives have a fitted effect of over 35% in size). The method, boiled down:
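16 hr incubation of compound-treated RXR-alpha-UAS-bla HEK 293T cells (2% charcoal-stripped FBS, 37 C) preceded a 2 hr room-temperature LiveBLAzer FRET substrate step and blue/green fluorescence measurement.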

The nature of assay [11]: qHTS assay to identify small molecule agonists of the RXR signaling pathway - cell viability counter screen (AID 1159529). In short, it runs like this: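 In this parallel viability measure, GeneBLAzer RXR-alpha HEK 293T cells (2% charcoal-stripped FBS) were given a 5 hr preincubation, treated with compounds 16 hr at 37 C, and read by CellTiter-Glo luminescence.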
Assay [12] in a line: qHTS assay to identify small molecule antagonists of the retinoid acid receptor (RAR) signaling pathway - cell viability counter screen (AID 1159551). Also: nearly all actives have a fitted effect of over 35% in size. The method, boiled down:
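In this counter screen, the RARE-luciferase line C3RL4 was exposed for 6 h at 37 C and 5% CO2 to compounds with retinol at 1 uM final. Cellular ATP, read by luminescence, served as the viability measure.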

Assay [13] is described as follows: qHTS assay to identify small molecule antagonists of the retinoic acid receptor (RAR) signaling pathway (AID 1159552; also: nearly all actives have a fitted effect of over 50% in size). The method, boiled down:
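C3RL4 RARE-luc cells, overnight plating; retinol 1 uM final added right after compound; 6 hr 37 C; luciferase read at 30 min RT.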

Assay [14] in a line: qHTS assay to identify small molecule agonists of the retinoic acid receptor (RAR) signaling pathway (AID 1159553). In short, it runs like this: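 In this cell-based screen, 1,000 C3RL4 cells per well were cultured overnight, dosed with test chemicals in DMSO for 6 hr, and assessed for RARE luciferase luminescence.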
Assay [15] deals with Luciferin 4-monooxygenase (Photinus pyralis) (UniProt P08659). Briefly: qHTS assay to identify small molecule inhibitors of firefly luciferase (AID 1224835). Also: nearly all actives have a fitted effect of over 25% in size. Also: potency is read from the fitted curve at half-maximal effect. The method, boiled down:
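Inhibition of purified Photinus luciferase is measured by luminescence. Substrate levels (D-luciferin, ATP) sit at their KM values. Each compound is tested in a concentration series.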

A short description of assay [16]: qHTS assay to identify small molecule agonists of the constitutive androstane receptor (CAR) signaling pathway - cell viability counter screen (AID 1224836). Also: series mostly up to about 92 µM; nearly all actives have a fitted effect of over 45% in size. The method, boiled down: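 Using CellTiter-Fluor, viability of HepG2 cells harbouring hCAR and CYP2B6-2.2kb was measured following 23 h incubation with a 15-concentration compound series plus PK11195 (0.75 uM final).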

A short description of assay [17]: qHTS assay to identify small molecule antagonists of the constitutive androstane receptor (CAR) signaling pathway - cell viability counter screen (AID 1224837). Also: series mostly up to about 92 µM; nearly all actives have a fitted effect of over 45% in size. In short, it runs like this:
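CITCO at 50 nM final was added alongside compounds (15 concentrations) to double-stable hCAR/CYP2B6-2.2kb HepG2 cells. Following 23 hr at 37 C, cell viability was quantified by CellTiter-Fluor fluorescence intensity.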

Assay [18] deals with Nuclear receptor subfamily 1 group I member 3 (Homo sapiens) (UniProt Q14994). As to the kind of experiment: qHTS assay to identify small molecule antagonists of the constitutive androstane receptor (CAR) signaling pathway (AID 1224838). Also: nearly all actives have a fitted effect of over 40% in size. The method, boiled down: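 Inhibition of CITCO-driven (50 nM final) CYP2B6 reporter expression is measured in HepG2 cells stably carrying hCAR. Fifteen compound concentrations are applied for 24 h at 37 C, followed by luciferase luminescence.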

Assay [19] is described as follows: qHTS assay to identify small molecule antagonists of the estrogen related receptor (ERR) signaling pathway from Tox21 library - cell viability counter screen (AID 1224834). Also: nearly all actives have a fitted effect of over 30% in size. The method, boiled down:
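Counter screen run in ERR cells (2,000 cells/well): cells pre-incubated 6 h, then treated with compounds for 17.5 h at 37 C. Fluorescence was read 30 min after CellTiter-Fluor addition.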

Assay [20] deals with Nuclear receptor ROR-gamma (Homo sapiens) (UniProt P51449). As to the kind of experiment: qHTS assay to identify small molecule antagonists of the retinoid-related orphan receptor gamma (ROR-gamma) signaling pathway (AID 1159521). The method, boiled down: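 Decreased RORE-driven luciferase luminescence indicates antagonism. Tet-on RORγ CHO cells received compound, then 1 uM final doxycycline 2 h later; signal read after 16 h incubation.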

Chain of Retinoic acid receptor RXR-alpha (Homo sapiens) (P19793 whole entry, looked up): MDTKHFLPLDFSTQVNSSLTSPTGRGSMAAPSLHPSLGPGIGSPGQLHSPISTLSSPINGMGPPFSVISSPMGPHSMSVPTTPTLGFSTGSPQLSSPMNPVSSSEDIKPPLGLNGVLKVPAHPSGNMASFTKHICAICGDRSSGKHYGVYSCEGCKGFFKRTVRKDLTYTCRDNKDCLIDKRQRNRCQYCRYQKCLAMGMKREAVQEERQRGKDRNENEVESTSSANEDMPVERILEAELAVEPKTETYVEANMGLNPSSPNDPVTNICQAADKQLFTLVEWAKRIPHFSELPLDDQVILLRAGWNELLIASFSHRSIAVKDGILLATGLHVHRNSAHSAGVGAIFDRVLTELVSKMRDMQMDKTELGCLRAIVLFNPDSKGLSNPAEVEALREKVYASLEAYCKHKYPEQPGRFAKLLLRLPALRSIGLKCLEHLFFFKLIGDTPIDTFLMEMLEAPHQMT
Chain of Nuclear receptor subfamily 1 group I member 3 (Homo sapiens) (Q14994 whole entry, looked up): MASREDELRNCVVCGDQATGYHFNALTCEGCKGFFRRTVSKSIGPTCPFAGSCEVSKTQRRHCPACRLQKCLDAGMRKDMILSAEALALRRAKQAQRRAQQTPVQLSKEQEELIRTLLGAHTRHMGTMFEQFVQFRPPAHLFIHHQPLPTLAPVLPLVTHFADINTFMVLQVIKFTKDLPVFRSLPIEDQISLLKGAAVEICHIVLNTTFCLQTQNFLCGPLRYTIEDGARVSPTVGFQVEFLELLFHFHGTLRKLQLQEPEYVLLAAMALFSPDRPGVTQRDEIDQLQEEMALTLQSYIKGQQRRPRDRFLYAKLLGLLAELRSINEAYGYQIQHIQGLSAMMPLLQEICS
Chain of Luciferin 4-monooxygenase (Photinus pyralis) (P08659 whole entry, looked up): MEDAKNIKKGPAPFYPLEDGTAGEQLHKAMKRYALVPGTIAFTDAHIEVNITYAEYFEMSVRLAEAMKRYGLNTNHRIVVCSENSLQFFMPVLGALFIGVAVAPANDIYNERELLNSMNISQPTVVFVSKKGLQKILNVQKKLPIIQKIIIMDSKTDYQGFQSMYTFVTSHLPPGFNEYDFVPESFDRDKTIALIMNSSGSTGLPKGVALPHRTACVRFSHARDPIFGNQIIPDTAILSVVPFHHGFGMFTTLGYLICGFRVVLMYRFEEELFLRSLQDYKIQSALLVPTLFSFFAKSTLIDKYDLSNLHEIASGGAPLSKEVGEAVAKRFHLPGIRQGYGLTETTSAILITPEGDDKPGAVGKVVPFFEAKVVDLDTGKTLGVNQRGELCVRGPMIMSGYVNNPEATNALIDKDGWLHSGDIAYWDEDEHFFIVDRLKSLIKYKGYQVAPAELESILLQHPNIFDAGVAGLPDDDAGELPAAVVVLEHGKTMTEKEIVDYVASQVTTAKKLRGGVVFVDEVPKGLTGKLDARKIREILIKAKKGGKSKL

`CCO`: the call in assay [1], in assay [2], in assay [3], in assay [4], in [5] and in assay [6] was inactive. In addition, the call in [7], in assay [8], in assay [9], in assay [11], in assay [12] and in [13] was inactive. Besides, the compound was classed as inactive in [16] and in [17]. Further, the Potency entry in assay [10], in assay [14], in assay [15] and in assay [18] was “inactive” throughout.
With `CCC(C)OC(C)CC` (stereo not given), the outcome in assay [1], in [2], in assay [3], in [4], in assay [5] and in [6] was inactive. For the same compound, the call in assay [7], in assay [8], in [9], in assay [11], in [12] and in [13] was inactive. For the same compound, the outcome in [19], in assay [16] and in assay [17] was inactive. Besides, the Potency result in assay [10], in [14], in [15] and in [18] was “inactive” throughout.
`CCCCCCCCCCCCCBr`: the compound was called inactive in assay [1], in assay [3], in assay [4], in assay [5], in assay [6] and in assay [7]. In addition, the call in assay [8], in [9], in [11], in assay [13], in assay [19] and in assay [16] was inactive. Further, the compound was classed as inactive in [17]. The Potency result in assay [10], in assay [14], in [15] and in assay [18] was “inactive” each time.
Consider `C#CCN[C@@H]1CCc2ccccc21`, for which the compound was classed as inactive in assay [1], in [2], in [3], in assay [4], in [5] and in assay [6]. Further, the outcome in assay [7], in assay [9], in [11], in assay [12], in assay [13] and in assay [19] was inactive. In addition, the call in assay [16] and in assay [17] was inactive. For the same compound, the Potency entry in assay [10], in [15] and in [18] was “inactive” each time.
With `CC1CC(=O)CC(C)(C)C1` (stereo not given), the compound was called inactive in [1], in assay [3], in assay [4], in [5], in assay [6] and in assay [7]. In addition, the call in assay [8], in [9], in assay [11], in assay [13], in [19] and in [16] was inactive. In addition, the result in assay [17] was inactive. Moreover, the Potency result in [10], in [14] and in assay [15] was “inactive” in each case.
Turning to `CC(S)C(C)S` (stereo not given), the result in [1], in assay [3], in [4], in [5], in assay [6] and in assay [7] was inactive. For the same compound, the compound was classed as inactive in assay [9], in assay [11], in assay [12], in assay [13], in [19] and in assay [16]. Besides, the compound was called inactive in [17]. Moreover, the Potency entry in assay [10], in assay [14], in assay [15] and in assay [18] was “inactive” throughout.
As to `NC(=O)[C@@H]1CSSCCC(=O)N[C@@H](CCCCN=C(N)N)C(=O)NCC(=O)N[C@@H](CC(=O)O)C(=O)N[C@@H](Cc2c[nH]c3ccccc23)C(=O)N2CCC[C@H]2C(=O)N1` ([Mpa][hArg]GDWPC-NH2; disulfide 1-7), the outcome in assay [1], in [4], in assay [5], in assay [6], in assay [7] and in assay [20] was inactive. In addition, the call in [8], in [9], in assay [11], in assay [12], in assay [13] and in assay [19] was inactive. Also, the result in assay [16] and in assay [17] was inactive. The Potency result in assay [10], in assay [14], in assay [15] and in assay [18] was “inactive” each time.
Consider `O=C[O][Al]([O]C=O)[O]C=O`, for which the call in assay [1], in assay [2], in [3], in [4], in assay [5] and in [7] was inactive. For the same compound, the outcome in [20], in assay [9], in assay [11], in assay [12], in [13] and in [19] was inactive. In addition, the result in assay [16] and in assay [17] was inactive. Also, the Potency entry in [10], in assay [14] and in assay [18] was “inactive” each time. Moreover, the Potency in assay [15] is 63.3 µM (active).
